The results in this text go back to PubChem BioAssay.

Each structure is given as a SMILES string. Activity calls are given as the source filed them. No rule for the calls is given here.

The assay has as its system Aerobactin synthetase IucA (Klebsiella pneumoniae hvKP1). Kind of assay: Biochemical IucA enzyme inhibition primary screen of the Spectrum library (AID 1346200).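 Also: 100% = wells without compound and 0% = wells lacking enzyme.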 As to conditions: malachite green pyrophosphate, A620, at 8 µM, stronger effect = lower value.
In the case of `CCn1cc(C(=O)O)c(=O)c2cc(F)c(N3CCN(C)CC3)cc21`, the activity remaining was 109% (inactive).
As for `O=C(O)c1ccccc1O`, the figure is 121% (inactive); as for `CCC(=O)O[C@]1(C(=O)CCl)[C@@H](C)CC2C3CCC4=CC(=O)C=C[C@]4(C)[C@@]3(F)[C@@H](O)C[C@@]21C` (some centres undefined), 112% (inactive); as for `CCC(C)C(NC)C(=O)O` (centres undefined), 116% (inactive).
